Assay outcomes as filed in PubChem.
Compounds with a hit are over-represented: about 2% of the library has one in this group of screens.
CHT inh – inhibits the human high affinity choline transporter; CHT-expressing cells, membrane potential dye, choline response; hits give low values; B-score at 10 µM; actives 0.86% (n = 310,000);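 active = B-score over 3 SD under the library average, and starting fluorescence ratio not unusually high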;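 note: choline stimulus applied at its EC90 after an EC20 pre-addition; B-score computed on integrated fluorescence ratio after choline addition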
Target sequence (Q9GZV3 whole entry, looked up): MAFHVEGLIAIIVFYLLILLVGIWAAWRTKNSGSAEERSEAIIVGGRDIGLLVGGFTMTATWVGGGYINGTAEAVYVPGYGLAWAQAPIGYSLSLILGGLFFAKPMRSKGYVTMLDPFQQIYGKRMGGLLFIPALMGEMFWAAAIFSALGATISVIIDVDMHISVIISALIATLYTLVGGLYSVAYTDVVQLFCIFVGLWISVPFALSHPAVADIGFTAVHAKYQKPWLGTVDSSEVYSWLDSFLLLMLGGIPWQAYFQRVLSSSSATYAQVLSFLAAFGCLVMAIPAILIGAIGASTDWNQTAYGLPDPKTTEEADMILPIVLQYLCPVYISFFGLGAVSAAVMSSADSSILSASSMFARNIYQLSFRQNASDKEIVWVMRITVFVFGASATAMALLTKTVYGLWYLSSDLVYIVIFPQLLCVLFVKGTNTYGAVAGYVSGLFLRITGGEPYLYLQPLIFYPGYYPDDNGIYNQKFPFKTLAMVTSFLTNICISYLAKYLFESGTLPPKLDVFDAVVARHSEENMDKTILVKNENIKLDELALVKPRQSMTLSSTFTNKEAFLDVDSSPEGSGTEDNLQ
CHT PAM – human CHT allosteric activation; CHT-expressing cells, membrane potential dye, choline EC20; hits give high values; LV-AA mutant CHT in HEK293 cells; B-score at 10 µM; actives 0.49% (n = 310,000); Q9GZV3;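 active = initial fluorescence not abnormally high and integrated response B-score, plate-corrected, over 3 SD above library mean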
EP2 modulator – EP2 receptor (human) modulation; actives 0.83% (n = 260,000); P43116; induction, % at 25 µM; EP2-expressing cells, cAMP HTRF FRET, PGE2 co-stimulation; AID 940;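 active = compounds whose cAMP rise, as percent of the full-agonist control response, exceeds 60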;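 note: rat C6 glioma line stably carrying human EP2 under a CMV promoter; the protocol text gives 20 µM as final concentration; 100% = response of wells given 1 µM PGE2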
PGE2 EP2 inh – EP2 receptor (human) inhibition. C6 glioma cells expressing human EP2, cAMP TR-FRET; cells stimulated with saturating PGE2. inhibition, % at 25 µM. actives 0.52% (n = 260,000);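 active = percent inhibition above 40 after rounding to a whole number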;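 note: rat C6 glioma host cells with rolipram phosphodiesterase inhibitor present; the protocol text gives 20 µM as final concentration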
CHT inh conf – human CHT inhibition, confirmatory screen; shares compounds with CHT inh; CHT-expressing cells, choline membrane potential dye; LV-to-AA substituted CHT, HEK293 cells; CHT activity remaining % of control (hits give low values), % at 10 µM; actives 70% (n = 2,400); AID 493221;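 active = choline transporter activity left, mean of duplicates at 10 µM, below buffer-only control mean minus 3 SD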;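 note: depolarization triggered by choline at its EC90 following an EC20 pre-addition; 0% = hemicholinium-3 full block and 100% = buffer-only control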
HEK293 MPD ctr – counter-screen for CHT inhibitors: effect in parental HEK293 cells | shares compounds with CHT inh | membrane potential dye, choline response; active = decrease or increase beyond buffer ±3SD | membrane potential ratio readout (active if shifted either direction beyond buffer ±3SD; no single direction) at 10 µM | actives 4% (n = 2,400);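 note: parental cells lack the transporter so any hit is non-specific; ratio is peak minus trough fluorescence over baseline after EC90 choline challenge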
The depositor's hits bear a star; i = inactive; . = not tested or not shown.

SMILES	CHT inh	CHT PAM	EP2 modulator	PGE2 EP2 inh	CHT inh conf	HEK293 MPD ctr
COC(=O)c1c(-c2ccccc2)csc1NC(=O)c1cc(OC)c(OC)c(OC)c1	.	.	51	7	.	.
CN1CCN(C(=O)CCN2C(=O)/C(=C/c3cccc(Br)c3)SC2=S)CC1	-5.2*	i	-396	6	70%*	i
O=C(CSc1nnc(-c2ccncc2)n1Cc1ccco1)Nc1cccc2ccccc12	.	.	-44	9	.	.
CCn1c(COc2ccc(=O)n(-c3ccccc3)n2)nnc1SCc1ccc(OC)cc1	-5.3*	i	-4	17	i	i
CCC(=O)Nc1cc(Cl)ccc1N1CCN(C(=O)CC)CC1	-8.1*	i	11	14	67%*	i
O=C(COC(=O)c1ccccc1Oc1ccccc1)NCc1ccco1	-5.4*	i	55	28	i	i
CC(C)(C)n1nnnc1C(c1ccc2ncccc2c1)N1CCC(O)CC1 (stereo unspecified)	-5.3*	i	-8	7	i	i
Cn1c(SCC(=O)N2CCN(c3ccccc3)CC2)nnc1-c1ccccc1	-5.3*	i	9	15	62%*	i
O=C(NCCCn1ccnc1)c1cc(-c2ccc(Cl)cc2)nc2ccccc12	i	i	-15	15	.	.
COc1ccc(CNc2nc3ccccc3n2CCN2CCCCC2)c(OC)c1	i	i	-10	3	.	.
CN(C)C(=O)CNc1n[nH]c(=S)[nH]c1=O	i	i	-4	28	.	.
CC(C)n1cc([C@@H]2C[C@H]3CN(Cc4cccc(Cl)c4)C(=O)[C@]34CCCN24)cn1	-5.3*	i	9	2	i	i
CCC(C)NCCOCCOc1ccccc1-c1ccccc1 (stereo unspecified)	-5.8*	i	1	6	48%*	-15*
COc1ccccc1/C=C/C=N/NC(=O)c1cc(-c2ccc(C)o2)[nH]n1	-17*	i	-54	19	i	i
Cc1[nH]n2c(=O)c3c(nc2c1-c1cccs1)CCCC3	.	.	-48	13	.	.
CCNC(=O)[C@H]1O[C@@H](n2cnc3c(N)nc(NCCc4ccc(CCC(=O)O)cc4)nc32)[C@H](O)[C@@H]1O	-5.3*	i	20	22	46%*	i
CC(C)c1cc(O)c(-c2ccccc2)c(=O)n1-c1ccc(Cl)cc1	-5*	i	9	8	i	i
CCCc1cc(=O)oc2cc(OCC(=O)NCC3CCC(C(=O)O)CC3)ccc12 (stereo unspecified)	i	i	.	.	.	.
CC1CCCCN1C(=O)CSc1nc(-c2ccco2)cc(C(F)(F)F)n1 (stereo unspecified)	.	.	33	20	.	.
COc1ccc(-n2nnnc2SCC(=O)Nc2cc(C)ccc2OC)cc1	.	.	-136	10	.	.
Cc1ccc(S(=O)(=O)N2CCC(C(=O)C3C(=O)CC(C)(C)CC3=O)CC2)cc1	-6.4*	i	31	7	i	i
Cc1ncsc1C(=O)N1CCC[C@H](Cn2cc(C(=O)NCc3ccccc3F)nn2)C1	.	.	-30	8	.	.
Cc1nn(CC(=O)Nc2ccccc2-c2ccccc2)c(=O)c2cc3ccsc3n12	.	.	40	.	.	.
CCN1CCN(C(=O)C2(NC(=O)Nc3ccc(OC)cc3)CCCCC2)CC1	.	.	1	5	.	.
Nc1ccc(-c2ccc(N)cc2C(F)(F)F)c(C(F)(F)F)c1	-5.7*	i	22	10	51%*	i
SMILES	CHT inh	CHT PAM	EP2 modulator	PGE2 EP2 inh	CHT inh conf	HEK293 MPD ctr
CCOc1ncccc1C(=O)NCC1COc2ccccc2O1 (stereo unspecified)	-5.2*	i	29	4	67%*	i
Cc1cc(C)c(NC(=O)c2ccc(CN3CCc4ccccc4C3)cc2)c(C)c1	-11*	i	-40	22	18%*	i
COCCn1c(SCC(=O)Nc2cc(Cl)ccc2OC)nc2ccccc2c1=O	.	.	-44	6	.	.
CCN(CCn1cccn1)C(=O)c1cc(COc2c(F)cccc2F)on1	-5.5*	i	4	8	i	i
CC(C)=CCN1CCN(Cc2cn(C(C)C)c3ccccc23)CC1CCO (stereo unspecified)	-5*	i	.	.	40%*	i
O=C1c2ccccc2NC(c2c(Cl)cccc2Cl)N1Cc1ccccc1 (stereo unspecified)	i	i	26	4	.	.
CCC1(C)Cc2ccccc2-c2nc3n(c(=O)c21)CCCCC3 (stereo unspecified)	i	i	57	9	.	.
O=C1N=C(N2CCCCC2)SC1=C1CCCCC1	i	i	-8	11	.	.
CCOc1cc(CN2CCC(O)(c3ccccc3OC)CC2)c(C)cc1OC	.	.	-5	3	.	.
CC(OC(=O)c1oc2ccccc2c1CSC1CCCCC1)C(=O)NC(N)=O (stereo unspecified)	i	i	42	5	.	.
Cc1cc(C)c2c(c1)cc(C)c1nnc(SCC(=O)N3CCc4ccccc43)n12	.	.	17	4	.	.
COc1cccc(/C=N/Nc2cc(Cl)nc(C)n2)c1O	-6.4*	i	-23	14	i	i
NS(=O)(=O)c1ccc(S(=O)(=O)N(Cc2ccccc2Cl)CC2CCCO2)cc1 (stereo unspecified)	.	.	11	9	.	.
COc1ccc(C(CNC(=O)c2cccc(S(=O)(=O)Nc3ccc(C)cc3)c2)N2CCCCC2)cc1 (stereo unspecified)	-14*	i	.	.	12%*	i
Cc1ccc(-n2cc(CN3CCN(Cc4nccn4C)CC3)c(-c3cccc(C)c3)n2)cc1	-5.6*	i	-7	9	27%*	i
Cc1ccc2c(c1)N(S(=O)(=O)c1ccc(CN3C(=O)c4cccnc4C3=O)s1)CCO2	-5.2*	i	.	.	69%*	i
CC/C(=C/c1sc2ccc(C)cc2[n+]1CCO)SC	i	i	-77	14	.	.
Cc1csc(C(C)NC(=O)c2ccc(OC3CCN(CCc4ccccc4)CC3)cc2)n1 (stereo unspecified)	-6.4*	i	.	.	30%*	2.6*
O=C(CCCN1C(=O)/C(=C/c2ccccc2)SC1=S)N1CCOCC1	-5.6*	i	.	.	i	i
COc1ccc(NC(=O)CSCc2cc(=O)n3ccsc3n2)cc1	i	i	.	.	.	.
COc1ccccc1NC(=O)CNS(=O)(=O)c1ccccc1	-5.7*	i	20	8	i	i
CC1CCCCC1NC(=O)CCn1ccc2cc(S(=O)(=O)N3CCCC3)ccc21 (stereo unspecified)	-6.2*	i	.	.	41%*	i
